Numbering of substitutions follows the chain as printed; changes in the protein carry UniProt numbers. Over roughly 16,000 sequences, “ka relative to ugcaugu” has its median near 0.096; the highest 2% begin near 0.35. Many of the other results were omitted from the sample, so the highest values are more common in it than they were.
T1: RBFOX1 RRM RbFoxmut (Fox-RRM*) (Homo sapiens, UniProt Q9NWB1 109-208, R118D;E147R;N151S;E152T)
T1 sequence: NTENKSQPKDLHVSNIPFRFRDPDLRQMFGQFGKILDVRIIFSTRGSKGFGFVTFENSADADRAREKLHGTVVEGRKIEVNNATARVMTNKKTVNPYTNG

B1: GUGUCUU (DNA:RNA)
RNA: GGGAGACCGGAAUUCAGAUUGUCCGUGUCUUUUAAAUCCCGUCGUAGCCACCA
DNA 1: CAATCTGAATTCCGGTCTCCC
DNA 2: TGGTGGCTACGACGGGATT
B2: UGAUGGG (DNA:RNA)
RNA: B1 RNA with G25U, U26G, G27A, C29G, U30G, U31G
DNA 1: CAATCTGAATTCCGGTCTCCC
DNA 2: TGGTGGCTACGACGGGATT
B3: GGUGGAC (DNA:RNA)
RNA: B1 RNA with U26G, G27U, U28G, C29G, U30A, U31C
DNA 1: CAATCTGAATTCCGGTCTCCC
DNA 2: TGGTGGCTACGACGGGATT
B4: CGCAACA (DNA:RNA)
RNA: GGGAGACCGGAAUUCAGAUUGUCCCGCAACAUUAAAUCCCGUCGUAGCCACCA
DNA 1: CAATCTGAATTCCGGTCTCCC
DNA 2: TGGTGGCTACGACGGGATT
B5: GCACAGC (DNA:RNA)
RNA: B4 RNA with C25G, G26C, C27A, A28C, C30G, A31C
DNA 1: CAATCTGAATTCCGGTCTCCC
DNA 2: TGGTGGCTACGACGGGATT
B6: GCGAUGU (DNA:RNA)
RNA: B1 RNA with U26C, U28A, C29U, U30G
DNA 1: CAATCTGAATTCCGGTCTCCC
DNA 2: TGGTGGCTACGACGGGATT
B7: CUCAAAA (DNA:RNA)
RNA: B4 RNA with G26U, C30A
DNA 1: CAATCTGAATTCCGGTCTCCC
DNA 2: TGGTGGCTACGACGGGATT
B8: GUCCGUG (DNA:RNA)
RNA: B1 RNA with G27C, U28C, C29G, U31G
DNA 1: CAATCTGAATTCCGGTCTCCC
DNA 2: TGGTGGCTACGACGGGATT
B9: UCGUUUG (DNA:RNA)
RNA: B1 RNA with G25U, U26C, C29U, U31G
DNA 1: CAATCTGAATTCCGGTCTCCC
DNA 2: TGGTGGCTACGACGGGATT
B10: UUGUACG (DNA:RNA)
RNA: B1 RNA with G25U, C29A, U30C, U31G
DNA 1: CAATCTGAATTCCGGTCTCCC
DNA 2: TGGTGGCTACGACGGGATT
B11: GUGUACG (DNA:RNA)
RNA: B1 RNA with C29A, U30C, U31G
DNA 1: CAATCTGAATTCCGGTCTCCC
DNA 2: TGGTGGCTACGACGGGATT
B12: UUGUUGU (DNA:RNA)
RNA: B1 RNA with G25U, C29U, U30G
DNA 1: CAATCTGAATTCCGGTCTCCC
DNA 2: TGGTGGCTACGACGGGATT
B13: GUGUCCC (DNA:RNA)
RNA: B1 RNA with U30C, U31C
DNA 1: CAATCTGAATTCCGGTCTCCC
DNA 2: TGGTGGCTACGACGGGATT
B14: GUACGUG (DNA:RNA)
RNA: B1 RNA with G27A, U28C, C29G, U31G
DNA 1: CAATCTGAATTCCGGTCTCCC
DNA 2: TGGTGGCTACGACGGGATT
B15: UUGUCGU (DNA:RNA)
RNA: B1 RNA with G25U, U30G
DNA 1: CAATCTGAATTCCGGTCTCCC
DNA 2: TGGTGGCTACGACGGGATT
B16: UCGUUUU (DNA:RNA)
RNA: B1 RNA with G25U, U26C, C29U
DNA 1: CAATCTGAATTCCGGTCTCCC
DNA 2: TGGTGGCTACGACGGGATT
B17: GUGUGUG (DNA:RNA)
RNA: B1 RNA with C29G, U31G
DNA 1: CAATCTGAATTCCGGTCTCCC
DNA 2: TGGTGGCTACGACGGGATT
B18: UCGUCGU (DNA:RNA)
RNA: B1 RNA with G25U, U26C, U30G
DNA 1: CAATCTGAATTCCGGTCTCCC
DNA 2: TGGTGGCTACGACGGGATT
B19: UUGUUUG (DNA:RNA)
RNA: B1 RNA with G25U, C29U, U31G
DNA 1: CAATCTGAATTCCGGTCTCCC
DNA 2: TGGTGGCTACGACGGGATT
B20: UUAGCGG (DNA:RNA)
RNA: B1 RNA with G25U, G27A, U28G, U30G, U31G
DNA 1: CAATCTGAATTCCGGTCTCCC
DNA 2: TGGTGGCTACGACGGGATT
B21: AGAGGUC (DNA:RNA)
RNA: B4 RNA with C25A, C27A, A28G, A29G, C30U, A31C
DNA 1: CAATCTGAATTCCGGTCTCCC
DNA 2: TGGTGGCTACGACGGGATT
B22: CCAGAUU (DNA:RNA)
RNA: B4 RNA with G26C, C27A, A28G, C30U, A31U
DNA 1: CAATCTGAATTCCGGTCTCCC
DNA 2: TGGTGGCTACGACGGGATT
B23: UUCCUGU (DNA:RNA)
RNA: B1 RNA with G25U, G27C, U28C, C29U, U30G
DNA 1: CAATCTGAATTCCGGTCTCCC
DNA 2: TGGTGGCTACGACGGGATT
B24: GGACAAA (DNA:RNA)
RNA: B4 RNA with C25G, C27A, A28C, C30A
DNA 1: CAATCTGAATTCCGGTCTCCC
DNA 2: TGGTGGCTACGACGGGATT
B25: CCCAACC (DNA:RNA)
RNA: B4 RNA with G26C, A31C
DNA 1: CAATCTGAATTCCGGTCTCCC
DNA 2: TGGTGGCTACGACGGGATT
B26: GCCACAA (DNA:RNA)
RNA: B4 RNA with C25G, G26C, A29C, C30A
DNA 1: CAATCTGAATTCCGGTCTCCC
DNA 2: TGGTGGCTACGACGGGATT
B27: UGUAAGU (DNA:RNA)
RNA: B4 RNA with C25U, C27U, C30G, A31U
DNA 1: CAATCTGAATTCCGGTCTCCC
DNA 2: TGGTGGCTACGACGGGATT
B28: UCAGUAU (DNA:RNA)
RNA: B1 RNA with G25U, U26C, G27A, U28G, C29U, U30A
DNA 1: CAATCTGAATTCCGGTCTCCC
DNA 2: TGGTGGCTACGACGGGATT
B29: AUUAGAG (DNA:RNA)
RNA: B4 RNA with C25A, G26U, C27U, A29G, C30A, A31G
DNA 1: CAATCTGAATTCCGGTCTCCC
DNA 2: TGGTGGCTACGACGGGATT
B30: CCAGAGU (DNA:RNA)
RNA: B4 RNA with G26C, C27A, A28G, C30G, A31U
DNA 1: CAATCTGAATTCCGGTCTCCC
DNA 2: TGGTGGCTACGACGGGATT
B31: GUCGUGU (DNA:RNA)
RNA: B1 RNA with G27C, U28G, C29U, U30G
DNA 1: CAATCTGAATTCCGGTCTCCC
DNA 2: TGGTGGCTACGACGGGATT
B32: UUGUGUA (DNA:RNA)
RNA: B1 RNA with G25U, C29G, U31A
DNA 1: CAATCTGAATTCCGGTCTCCC
DNA 2: TGGTGGCTACGACGGGATT
B33: GAGUUGU (DNA:RNA)
RNA: B1 RNA with U26A, C29U, U30G
DNA 1: CAATCTGAATTCCGGTCTCCC
DNA 2: TGGTGGCTACGACGGGATT
B34: GUGUAUA (DNA:RNA)
RNA: B1 RNA with C29A, U31A
DNA 1: CAATCTGAATTCCGGTCTCCC
DNA 2: TGGTGGCTACGACGGGATT
B35: CGUUUUG (DNA:RNA)
RNA: B4 RNA with C27U, A28U, A29U, C30U, A31G
DNA 1: CAATCTGAATTCCGGTCTCCC
DNA 2: TGGTGGCTACGACGGGATT
B36: GUGUCGU (DNA:RNA)
RNA: B1 RNA with U30G
DNA 1: CAATCTGAATTCCGGTCTCCC
DNA 2: TGGTGGCTACGACGGGATT
B37: GAGUUUG (DNA:RNA)
RNA: B1 RNA with U26A, C29U, U31G
DNA 1: CAATCTGAATTCCGGTCTCCC
DNA 2: TGGTGGCTACGACGGGATT
B38: GUCCGAG (DNA:RNA)
RNA: B1 RNA with G27C, U28C, C29G, U30A, U31G
DNA 1: CAATCTGAATTCCGGTCTCCC
DNA 2: TGGTGGCTACGACGGGATT
B39: GUUGUGU (DNA:RNA)
RNA: B1 RNA with G27U, U28G, C29U, U30G
DNA 1: CAATCTGAATTCCGGTCTCCC
DNA 2: TGGTGGCTACGACGGGATT
B40: GUGUGUA (DNA:RNA)
RNA: B1 RNA with C29G, U31A
DNA 1: CAATCTGAATTCCGGTCTCCC
DNA 2: TGGTGGCTACGACGGGATT
B41: GUUUGUG (DNA:RNA)
RNA: B1 RNA with G27U, C29G, U31G
DNA 1: CAATCTGAATTCCGGTCTCCC
DNA 2: TGGTGGCTACGACGGGATT
B42: GUGUUUG (DNA:RNA)
RNA: B1 RNA with C29U, U31G
DNA 1: CAATCTGAATTCCGGTCTCCC
DNA 2: TGGTGGCTACGACGGGATT

The binders below were run against T1, RBFOX1 RRM RbFoxmut (Fox-RRM*) (assay: EMSA; HiTS-Eq, 1 nM pool, 10 min; buffer printed only for the single-RNA assays: 10 mM Tris pH 7.5, 150 mM NaCl, 3.4 mM EDTA, 0.001% NP-40, 30 C). Conditions: tags: His6 N-terminal (pET28a); label: 5' 32P.
In short: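 Purified RbFox RRM (wild type or mutant) was equilibrated for 10 min in 50 µL with 1 nM of a 5′-radiolabelled pool of RNA with 7 randomized nucleotides, its flanks annealed to DNA oligonucleotides, across increasing protein concentrations. Free RNA was separated by 8% native PAGE, excised, reverse-transcribed, PCR-barcoded and sequenced on an Illumina HiSeq 2500. Relative association constants came from read-count changes of each variant against the control reaction, normalised to the cognate motif.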
For B1, the binding signal was 0.101 KA relative to UGCAUGU.
With B2 the binding signal was 0.0449 KA relative to UGCAUGU.
In the case of B3, the binding signal is reported as 0.0584 KA relative to UGCAUGU.
In the case of B4, the binding signal is reported as 0.102 KA relative to UGCAUGU.
With B5 the binding signal was 0.0832 KA relative to UGCAUGU.
For B6, the binding signal was 0.151 KA relative to UGCAUGU.
In the case of B7, the binding signal is reported as 0.0819 KA relative to UGCAUGU.
With B8 the binding signal was 0.146 KA relative to UGCAUGU.
In the case of B9, the binding signal is reported as 0.396 KA relative to UGCAUGU.
In the case of B10, the binding signal is reported as 0.261 KA relative to UGCAUGU.
B11 was tested, and the binding signal was 0.441 KA relative to UGCAUGU.
With B12 the binding signal was 0.21 KA relative to UGCAUGU.
With B13 the binding signal was 0.101 KA relative to UGCAUGU.
For B14, the binding signal was 0.188 KA relative to UGCAUGU.
In the case of B15, the binding signal is reported as 0.132 KA relative to UGCAUGU.
For B16, the binding signal was 0.0973 KA relative to UGCAUGU.
B17 was tested, and the binding signal was 0.532 KA relative to UGCAUGU.
In the case of B18, the binding signal is reported as 0.109 KA relative to UGCAUGU.
For B19, the binding signal was 0.709 KA relative to UGCAUGU.
With B20 the binding signal was 0.0965 KA relative to UGCAUGU.
For B21, the binding signal was 0.108 KA relative to UGCAUGU.
With B22 the binding signal was 0.0808 KA relative to UGCAUGU.
With B23 the binding signal was 0.0952 KA relative to UGCAUGU.
B24 was tested, and the binding signal was 0.0761 KA relative to UGCAUGU.
In the case of B25, the binding signal is reported as 0.0535 KA relative to UGCAUGU.
In the case of B26, the binding signal is reported as 0.0608 KA relative to UGCAUGU.
For B27, the binding signal was 0.118 KA relative to UGCAUGU.
With B28 the binding signal was 0.116 KA relative to UGCAUGU.
For B29, the binding signal was 0.146 KA relative to UGCAUGU.
With B30 the binding signal was 0.126 KA relative to UGCAUGU.
For B31, the binding signal was 0.187 KA relative to UGCAUGU.
For B32, the binding signal was 0.315 KA relative to UGCAUGU.
With B33 the binding signal was 0.138 KA relative to UGCAUGU.
B34 was tested, and the binding signal was 0.166 KA relative to UGCAUGU.
With B35 the binding signal was 0.133 KA relative to UGCAUGU.
For B36, the binding signal was 0.164 KA relative to UGCAUGU.
B37 was tested, and the binding signal was 0.361 KA relative to UGCAUGU.
With B38 the binding signal was 0.129 KA relative to UGCAUGU.
For B39, the binding signal was 0.224 KA relative to UGCAUGU.
For B40, the binding signal was 0.371 KA relative to UGCAUGU.
For B41, the binding signal was 0.462 KA relative to UGCAUGU.
In the case of B42, the binding signal is reported as 0.68 KA relative to UGCAUGU.

Reference: paper PMC9911399, “Two distinct binding modes provide the RNA-binding protein RbFox with extraordinary sequence specificity”
